# ELG1 repair inh: blocks ELG1-dependent DNA repair in HEK293T cells. HEK293T ELG1-luciferase reporter, luminescence, 16 h; DNA damage induced by 5-fluorouridine. Potency, µM (top dose mostly 46.1 µM), for the others: at the top dose activity change, negative = inhibition, actives largely listed as inhibitors. actives 2.3% (n = 330,000); further: potency means the concentration at half of the fitted maximal effect; nearly all actives have a fitted effect of over 55% in size
#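 DMSO vehicle served as the neutral condition. Each well held 2,000 cells given 5-fluorouridine plus compound; after 16 hr at 37 °C/5% CO2, ONE-Glo was added and luciferase measured 30 min later.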
# DT40 TDP1 CPT: DT40-hTDP1 cell growth loss with CPT | chicken DT40 Tdp1-/-;hTDP1 cells + 20 nM CPT, ATP luminescence, 48 h | Potency, µM (top dose mostly 46.2 µM), without a hit: at the highest dose activity change, negative = growth inhibition, actives largely listed as inhibitors | actives 12% (n = 420,000); further: potency means the concentration at half of the fitted maximal effect; nearly all actives have a fitted effect of over 55% in size
#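 Chicken DT40 Tdp1-/- cells complemented with human TDP1, 400 cells/well, exposed to compounds plus 20 nM camptothecin for at least 48 h at 37 C; viability read as ATP content by CellTiter-Glo luminescence.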
# RORgamma inh: ROR gamma (mouse) transcription inhibition. AID 2551. actives 5.4% (n = 310,000). Potency, µM (top dose mostly 53.6 µM), without a hit: top-dose activity change, negative = inhibition, usual class: inhibitors. Drosophila S2 Gal4-RORgamma UAS-luciferase reporter, 20 h. P51450; further: potency means the concentration at half of the fitted maximal effect; nearly all actives have a fitted effect of over 60% in size
# Target sequence (P51450 whole entry, looked up, the tested form may be a part): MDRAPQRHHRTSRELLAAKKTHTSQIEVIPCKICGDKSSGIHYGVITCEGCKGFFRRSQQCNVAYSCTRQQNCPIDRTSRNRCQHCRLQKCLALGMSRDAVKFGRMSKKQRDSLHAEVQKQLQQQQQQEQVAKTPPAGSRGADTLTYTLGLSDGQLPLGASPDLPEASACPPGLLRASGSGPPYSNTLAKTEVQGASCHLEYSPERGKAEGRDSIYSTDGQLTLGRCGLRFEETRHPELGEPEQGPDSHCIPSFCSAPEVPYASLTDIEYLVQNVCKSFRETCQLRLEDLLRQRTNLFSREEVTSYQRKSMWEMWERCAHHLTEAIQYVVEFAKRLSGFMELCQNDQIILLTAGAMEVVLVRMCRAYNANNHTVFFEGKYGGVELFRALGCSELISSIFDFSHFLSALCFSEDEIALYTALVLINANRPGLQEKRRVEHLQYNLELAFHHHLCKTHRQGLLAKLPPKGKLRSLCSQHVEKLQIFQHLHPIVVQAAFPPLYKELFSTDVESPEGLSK
#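 Using a luciferase readout, inhibitors were identified by reduced reporter activity in Drosophila cells coexpressing a copper-inducible Gal4–ROR gamma fusion and UAS-driven Photinus luciferase, incubated 20 hr after 700 uM copper sulfate.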
# TDP1 cell noCPT: qHTS for Inhibitors of human tyrosyl-DNA phosphodiesterase 1 (TDP1): qHTS in cells in absence of CPT | DT40 Tdp1-/- hTDP1 cells, no CPT, ATP luminescence, 48 h | actives 15% (n = 420,000) | Potency, µM (top dose mostly 46.2 µM), for the others: at the highest dose activity change, negative = growth inhibition, most hits filed as inhibitors; further: potency means the concentration at half of the fitted maximal effect; nearly all actives have a fitted effect of over 55% in size
#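 Growth kinetics read by CellTiter-Glo luminescence after ≥48 hr at 37 °C. Cells: DT40 Tdp1-/- stably carrying human TDP1, 400 per well, compound exposure in the absence of CPT (DMSO vehicle).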
# IL-1B inflam inh: inflammasome signaling inhibition, IL-1 beta readout | activity change, % at 57.5 µM | actives 4.7% (n = 360,000) | THP-1 LPS/ATP IL-1B secretion, AlphaLISA, 16 h; hits give low values; in the data active means activity change below about -50%; inconclusive means mostly about -30% to -49%
#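 THP-1 cells pretreated 1 hr with compounds (up to 57.5 uM final), then stimulated with LPS (250 ng/mL final) plus ATP (1.25 mM final); secreted IL-1B measured by AlphaLISA after 16 hr, decreased signal indicating inhibition.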
# Gal4-VP16 FLuc: Gal4-VP16 reporter inhibition counter-screen; Drosophila S2 Gal4-VP16 UAS-luciferase, luminescence, 20 h; Potency, µM (top dose mostly 53.6 µM), for inactives: at the top dose activity, negative = inhibition, usual class: inhibitors; actives 3.5% (n = 310,000); AID 2546;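 further: Gal4-VP16 expression switched on by copper sulfate through the metallothionein promoter; potency means the concentration at half of the fitted maximal effect; nearly all actives have a fitted effect of over 50% in size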
# The depositor's hits bear a star; ? = inconclusive; . = no result given; ! = not confirmed by another sample; [ ] = dose if it differs, or a comment. Sampled rows, rich in hits. Any-hit rate of the full collection: about 21%. Unless noted, the call rests on the fitted dose curve; in most records, active means well fitted curve in the direction sought with a large enough effect; inconclusive means small, poorly fitted or top-dose-only effect, or another doubt; inactive means no such curve, though single readings can be large; an effect the other way counts as inactive or inconclusive. On the % scale 0 is the no-effect control and ±100 the full control effect.
SMILES,ELG1 repair inh,DT40 TDP1 CPT,RORgamma inh,TDP1 cell noCPT,IL-1B inflam inh,Gal4-VP16 FLuc
COc1ccc(NS(=O)(=O)c2cccc(NC(=O)NC3CCCCC3)c2)cc1,-21%,?,?,23µM*,-69*,-8%
N#C/C(=C\c1c[nH]c2ccc(Br)cc12)c1ccccn1,-9%,?,-36%,21µM*,-84*,-17%
O=[N+]([O-])c1ccc(N2CCN(C(=S)Nc3ccc(F)cc3)CC2)cc1,?,5.2µM*,?,5.8µM*,-4,?
CCN(CC)CC(=O)Nc1ccc2c(c1)N(C(=O)CN(CC)CC)c1ccccc1CC2,3%,?,-2%,?,?,-8%
CCc1nc2ccc(C(=O)N(CC)CCN(C)C)cn2c1N(C=O)CCC(C)C,.,?,.,-7%,16,.
S=C(c1ccc(OCc2ccccc2)cc1)N1CCCC1,?,18µM*,?,?,-5,?
Cc1ccc(NC(=O)COC(=O)c2ccc(CN3CCCC3=O)cc2)cc1C,1%,-3%,.,9%,13,.
Cc1ccc(C(=O)O)cc1Nc1ncnc2sc3c(c12)CCC3,-3%,-1%,-33%,21%,16,1%
Cc1cc(Oc2ccc(Cl)cc2Cl)nc(C#N)n1,.,11µM*,.,18µM*,.,.
COC(=O)[C@H]1[C@H]2C[C@@H]3c4[nH]c5cc(OC)ccc5c4CCN3C[C@H]2C[C@@H](OC(=O)c2cc(OC)c(OC)c(OC)c2)[C@@H]1OC,10µM*,16µM*!,-26%,?,-29,3%
CCn1ccc2c(OCC(=O)Nc3ccccc3C)cccc2c1=O,.,15µM*,.,12µM*,.,.
CCN(c1ccccc1)c1nnc(NC(=O)Nc2ccc(C)cc2)s1,.,13µM*,.,16µM*,.,.
Cc1ccc2cccnc2c1NC(=S)NC(=O)c1ccccc1,-4%,?,1.3µM*,-19%,26,3.5µM*
COc1ccc(NC(=O)CSCC(=O)N(C)Cc2c(F)cccc2Cl)cc1,-14%,?,.,?,7,.
Clc1cccc(-c2noc3ncnc(NC4CCCCC4)c23)c1,.,21µM*,.,26µM*,.,.
COc1cnc(-c2ccccn2)nc1N(C)c1ccccc1,?,0.52µM*,7.9µM*,0.41µM*,114,?
C=CCN1CC[C@@H](O)C(=C)S1(=O)=O,.,-10%,.,-14%,.,.
C#CCOCCOCCOCCNc1nc(N2CCN(C(=O)C(Cc3cc4ccccc4[nH]3)n3cc(C(N)C(C)CC)nn3)CC2)nc(N2CCN(C(=O)C(Cc3cc4ccccc4[nH]3)n3cc(C(N)C(C)CC)nn3)CC2)n1 (stereo not drawn),?,16µM*,-3%,?,-27,-14%
OCCC1CN(Cc2cnc(-c3ccc(Cl)cc3)nc2)CCN1C1CCCC1 (stereo not drawn),6.5µM*,23µM*,3%,15µM*,-73*,1%
CC(=O)c1ccc(S(=O)(=O)N2CCN(CC(=O)Nc3ccccc3C(=O)NC3CC3)CC2)cc1,?,?,.,?,-26,.
Cc1ccc2occ(/C=N/NC(=O)c3ccc(O)cc3)c(=O)c2c1,?,?,20µM*,?,0,-28%
OCCN(Cc1ccccc1)CC(O)COc1ccc(-c2ccccc2)cc1 (stereo not drawn),0%,29µM*,?,?,-76*,?
CC(Oc1ccccc1)C(=O)N[C@@H]1C(=O)N2C(C(=O)OCC3CCCCC3)C(C)(C)S[C@H]12 (stereo partly drawn),.,-7%,.,-11%,.,.
Cc1nc2ccccn2c1-c1nnco1,-6%,7%,-6%[10 µM],-23%,0,-2%
COc1ccc2c(c1)O[C@H](c1ccc3c(c1)OCO3)[C@@H](OC(=O)NCCc1ccc(OC)c(OC)c1)C2=O,.,.,3%,.,.,-11%
Cc1cccc(C)c1-n1nnnc1-c1nc2ccccc2[nH]c1=O,.,?,.,?,23,.
COC(=O)c1cc2oc3ccccc3c2n1Cc1cccc(C)c1,.,-27%,.,?,.,.
CCOC(=O)c1c(NC(=O)c2ccc(S(=O)(=O)N3CCOCC3)cc2)sc2c1CCN(C(C)C)C2,12%,?,1%,8.2µM*,?,-1%
CC(C)(C)Cc1nnc(NC(=O)CSc2ccccc2)s1,?,?,-36%,?,0,-21%
CCOC(=O)C1=C(C)N(C)C(C)=C(C(=O)OCC)C1c1ccc(C(=O)OC)cc1,-28%,?,-20%,15µM*,?,2%

# Screening results (PubChem BioAssay)
